# Measurements taken from PubChem BioAssay (Tox21).
# Unmarked numbers belong to inactive results. Inconclusive results are not listed. Where a call stands in place of a potency, no number is given. Activity calls are given as the source filed them. Unless noted, the call rests on the fitted dose curve; in most records, active means well fitted curve in the direction sought with a large enough effect in the repeat runs; inconclusive means weak or mixed curves; inactive means no such curve, though single readings can be large; an effect the other way counts as inactive or inconclusive.
# Tests used:
# [1] = qHTS assay to identify small molecule agonists of the estrogen receptor alpha (ER-alpha) signaling pathway in the presence of an antagonist - cell viability counter screen (AID 1259386);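 further: cells exposed to compounds for 22 h at 37 °C before the viability read; nearly all actives have a fitted effect of over 30% in size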; further: potency means the concentration at half of the fitted maximal effect
# Method in brief: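 In this counter screen, compound effects on VM7Luc4E2 viability were tested in the presence of the antagonist ICI-182,780 at 10.0nM final. Compounds were dosed at 15 concentrations, exposure lasted 22hr, and the CellTiter-Fluor signal was read.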
# [2] = target: Progesterone receptor (Homo sapiens) (UniProt P06401); assay: qHTS assay to identify small molecule agonists of the progesterone receptor (PR) signaling pathway (AID 1346784; calls by dose curve; further: nearly all actives have a fitted effect of over 30% in size; further: potency means the concentration at half of the fitted maximal effect)
# Progesterone receptor (Homo sapiens), sequence (P06401 whole entry, looked up): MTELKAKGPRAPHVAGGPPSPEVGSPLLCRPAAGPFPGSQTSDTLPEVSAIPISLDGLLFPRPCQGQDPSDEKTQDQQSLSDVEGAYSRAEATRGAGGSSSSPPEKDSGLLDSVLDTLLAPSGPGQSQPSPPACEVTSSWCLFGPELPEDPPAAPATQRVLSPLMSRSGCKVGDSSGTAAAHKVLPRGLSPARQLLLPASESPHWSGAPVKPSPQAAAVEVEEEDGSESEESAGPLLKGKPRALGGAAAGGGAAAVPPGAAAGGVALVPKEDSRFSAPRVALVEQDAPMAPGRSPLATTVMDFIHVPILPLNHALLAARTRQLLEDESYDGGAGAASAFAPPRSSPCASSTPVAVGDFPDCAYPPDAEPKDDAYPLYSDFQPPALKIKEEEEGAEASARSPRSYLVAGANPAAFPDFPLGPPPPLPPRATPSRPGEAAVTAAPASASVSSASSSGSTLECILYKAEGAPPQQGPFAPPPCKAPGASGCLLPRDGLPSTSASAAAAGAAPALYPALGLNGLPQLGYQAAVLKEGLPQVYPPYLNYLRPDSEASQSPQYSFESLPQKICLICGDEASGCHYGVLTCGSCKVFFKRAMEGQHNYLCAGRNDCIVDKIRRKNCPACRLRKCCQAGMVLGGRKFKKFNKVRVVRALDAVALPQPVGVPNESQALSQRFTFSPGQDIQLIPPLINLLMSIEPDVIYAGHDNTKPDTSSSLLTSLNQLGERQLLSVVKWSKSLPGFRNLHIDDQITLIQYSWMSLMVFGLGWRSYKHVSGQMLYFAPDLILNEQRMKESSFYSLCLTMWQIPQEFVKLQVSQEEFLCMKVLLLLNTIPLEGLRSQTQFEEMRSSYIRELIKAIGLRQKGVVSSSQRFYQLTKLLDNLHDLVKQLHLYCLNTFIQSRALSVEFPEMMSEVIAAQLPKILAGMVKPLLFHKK
# Method in brief: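 HEK 293T PR-UAS-bla reporter cells, 2% charcoal-stripped FBS; 6 hr settle at 37C/5% CO2, compound (DMSO) 16 hr, LiveBLAzer B/G FRET substrate 2 hr RT, fluorescence intensity read.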
# [3] = qHTS assay to identify small molecule antagonists of the progesterone receptor (PR) signaling pathway - cell viability counter screen (AID 1346798); further: nearly all actives have a fitted effect of over 50% in size; further: potency means the concentration at half of the fitted maximal effect
# Method in brief: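 Luminescence readout (CellTiter-Glo, 30 min, RT) of viability in PR-UAS-bla HEK293T cells exposed to compound and R5020 agonist for 16 hr at 37C, 5% CO2; run in the same wells as the beta-lactamase reporter read.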
# [4] = qHTS assay to identify small molecule agonists of the progesterone receptor (PR) signaling pathway - cell viability counter screen (AID 1346799; calls by dose curve; further: nearly all actives have a fitted effect of over 45% in size; further: potency means the concentration at half of the fitted maximal effect)
# Method in brief: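 HEK293T PR-UAS-bla, 3,000 cells/well, 2% charcoal-stripped FBS; 6 h settle, compound 16 h at 37C/5% CO2; LiveBLAzer 2 h RT, then CellTiter-Glo 30 min RT, luminescence read.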
# [5] = qHTS assay to identify small molecule antagonists of the TGF-beta/Smad signaling pathway - cell viability counter screen (AID 1346824); further: nearly all actives have a fitted effect of over 50% in size
# Method in brief: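 Cytotoxicity counter-screen run in the same wells as the beta-lactamase Smad reporter read: CellTiter-Glo luminescence after 30 min at room temperature. HEK 293T SBE-bla cells had 5 hr compound exposure at 37 C with TGF-beta1 (0.25 ng/mL stock).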
# [6] = qHTS assay to identify small molecule agonists of the TGF-beta/Smad signaling pathway - cell viability counter screen (AID 1346829); further: top concentration of the series differs between compounds; nearly all actives have a fitted effect of over 45% in size
# Method in brief: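 Luminescence from CellTiter-Glo, read after a 30 min room-temperature incubation, gives cell viability of SBE-bla HEK 293T cells treated 5 hr with compounds at 37 C.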
# [7] = qHTS assay to identify small molecule agonists of the TGF-beta/Smad signaling pathway (AID 1346859; active means well fitted activation curve with a large enough effect in the signal ratio in the repeat runs, not every such curve was filed as active; the % refers to the signal ratio; further: series mostly up to about 77 µM)
# Method in brief: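 Read-out: fluorescence at 460 and 530 nm (405 nm excitation) after a 2 hr room-temperature incubation with beta-lactamase FRET substrate. SBE-bla HEK 293T cells had been treated with test compounds for 5 hr at 37 C.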
# [8] = target: Thyrotropin-releasing hormone receptor (Homo sapiens) (UniProt P34981); assay: qHTS assay to identify small molecule antagonists of the thyrotropin-releasing hormone receptor (TRHR) signaling pathway (AID 1346877; active means well fitted inhibition curve with a large enough effect in the repeat runs, not every such curve was filed as active; further: series mostly up to about 51 µM)
# Thyrotropin-releasing hormone receptor (Homo sapiens), sequence (P34981 whole entry, looked up): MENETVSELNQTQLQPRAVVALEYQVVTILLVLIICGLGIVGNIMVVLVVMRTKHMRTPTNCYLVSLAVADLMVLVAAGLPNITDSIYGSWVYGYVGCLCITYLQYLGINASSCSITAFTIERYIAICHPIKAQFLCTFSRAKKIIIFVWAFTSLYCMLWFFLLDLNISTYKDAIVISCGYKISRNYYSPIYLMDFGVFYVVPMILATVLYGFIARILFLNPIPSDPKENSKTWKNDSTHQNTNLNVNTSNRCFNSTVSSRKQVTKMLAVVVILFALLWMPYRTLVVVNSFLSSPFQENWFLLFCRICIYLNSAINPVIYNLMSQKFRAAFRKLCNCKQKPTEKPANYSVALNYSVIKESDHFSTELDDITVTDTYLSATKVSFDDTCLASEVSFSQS
# Method in brief: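 Kinetic fluorescence (3 min, 1 s resolution) following stimulation with TRH at 1 nM final; HEK293 cells bearing human TRHR; 5 min compound preincubation at RT; concentration-response over 15 points, triplicates.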
# [9] = target: Thyrotropin-releasing hormone receptor (Homo sapiens) (UniProt P34981); assay: qHTS assay to identify small molecule agonists of the thyrotropin-releasing hormone receptor (TRHR) signaling pathway (AID 1346891; calls by dose curve;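 further: HEK293 cells expressing TRHR with calcium dye readout; series mostly up to about 58 µM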)
# Method in brief: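 HEK293/TRHR cells, 1500 per well, 18 h 37 °C; Ca dye 2 h 37 °C; pin-tool compound addition (agonist mode); kinetic fluorescence 3 min, 1 s reads; 15 concentrations, triplicate.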
# [10] = Human pregnane X receptor (PXR) small molecule agonists, qHTS cell viability counter screen (AID 1346977); further: nearly all actives have a fitted effect of over 50% in size; further: potency means the concentration at half of the fitted maximal effect
# Method in brief: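 Fluorescence read-out (CellTiter-Fluor) of viability in PXR-Luc HepG2 cells, multiplexed with the luciferase agonist read. Compounds in DMSO added after 5hr plating; 24hr total exposure at 37C, 5% CO2.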
# [11] = Caspase-3/7 induction in CHO-K1 cells by small molecules, qHTS cell viability counter screen (AID 1346979); further: nearly all actives have a fitted effect of over 35% in size; further: potency means the concentration at half of the fitted maximal effect
# Method in brief: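 CHO-K1 wt, 1,500 cells/well; 5hr pre-incubation 37C/5% CO2; compound pin transfer (DMSO); 16hr exposure; CellTiter-Fluor added, 1hr, fluorescence read.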
# [12] = Caspase-3/7 induction in CHO-K1 cells by small molecules, qHTS assay (AID 1346980); further: nearly all actives have a fitted effect of over 15% in size
# Method in brief: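 Luminescent Caspase-Glo 3/7 read (30min, room temperature) quantified apoptosis induction. Cells were wild-type CHO-K1, treated with compound for 17hr at 37 C and 5% CO2.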
# [13] = Caspase-3/7 induction in HepG2 cells by small molecules, qHTS cell viability counter screen (AID 1346981); further: nearly all actives have a fitted effect of over 30% in size; further: potency means the concentration at half of the fitted maximal effect
# Method in brief: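 In this quantitative HTS counter screen, compounds delivered in DMSO were left on unmodified HepG2 cells for 16 hr at 37 C. Viability was then determined fluorometrically with CellTiter-Fluor, in parallel with caspase-3/7 induction in the same wells.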
# [14] = target: Nuclear receptor subfamily 1 group I member 2 (Homo sapiens) (UniProt O75469); assay: Human pregnane X receptor (PXR) activation by small molecules, qHTS assay (AID 1346985); further: nearly all actives have a fitted effect of over 40% in size
# Nuclear receptor subfamily 1 group I member 2 (Homo sapiens), sequence (O75469 whole entry, looked up): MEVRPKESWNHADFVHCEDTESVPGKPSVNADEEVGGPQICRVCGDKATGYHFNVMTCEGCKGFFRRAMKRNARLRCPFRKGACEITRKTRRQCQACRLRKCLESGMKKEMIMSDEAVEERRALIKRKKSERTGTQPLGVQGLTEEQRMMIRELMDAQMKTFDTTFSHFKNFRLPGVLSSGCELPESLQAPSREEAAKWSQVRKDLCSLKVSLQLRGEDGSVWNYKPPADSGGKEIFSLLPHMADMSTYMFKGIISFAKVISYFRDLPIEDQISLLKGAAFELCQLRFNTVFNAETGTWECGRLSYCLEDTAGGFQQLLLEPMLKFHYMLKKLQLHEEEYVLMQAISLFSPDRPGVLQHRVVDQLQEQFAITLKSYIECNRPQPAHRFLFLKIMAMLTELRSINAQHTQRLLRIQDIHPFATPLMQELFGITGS
# Method in brief: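 DPX-2 cells (HepG2 co-transfected with a PXR response element and a CYP3A4-promoter luciferase construct) were seeded at 2,000 per well, rested 5 hr at 37C, then exposed to DMSO-dissolved compounds for 24 hr. Activation was read as luciferase luminescence.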
# [15] = target: Cytochrome P450 2D6 (Homo sapiens) (UniProt P10635); assay: Cytochrome P450 Family 2 Subfamily D Member 6 (CYP2D6) small molecule antagonists: luciferase reporter qHTS assay (AID 1671196); further: nearly all actives have a fitted effect of over 50% in size; further: potency means the concentration at half of the fitted maximal effect
# Cytochrome P450 2D6 (Homo sapiens), sequence (P10635 whole entry, looked up): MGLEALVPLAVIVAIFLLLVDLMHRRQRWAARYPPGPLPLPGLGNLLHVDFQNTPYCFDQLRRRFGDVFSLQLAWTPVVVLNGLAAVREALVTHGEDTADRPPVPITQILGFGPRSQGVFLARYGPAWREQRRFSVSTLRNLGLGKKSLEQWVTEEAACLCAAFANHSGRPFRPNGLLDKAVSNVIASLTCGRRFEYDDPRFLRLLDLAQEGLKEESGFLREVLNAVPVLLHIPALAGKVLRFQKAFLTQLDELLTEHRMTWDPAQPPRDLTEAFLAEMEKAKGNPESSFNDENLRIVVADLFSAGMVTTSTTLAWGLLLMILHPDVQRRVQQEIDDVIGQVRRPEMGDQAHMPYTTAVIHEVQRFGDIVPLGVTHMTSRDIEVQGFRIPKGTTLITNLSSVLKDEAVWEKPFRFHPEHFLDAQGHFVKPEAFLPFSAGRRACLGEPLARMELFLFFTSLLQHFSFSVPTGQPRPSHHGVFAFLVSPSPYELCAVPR
# Method in brief: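 Test chemicals meet CYP2D6 plus proluciferin substrate (10 min, RT); NADPH regenerating solution then drives turnover for 1 h. Detection reagent halts the reaction; luminescence measured after 20 min.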
# [16] = target: Progesterone receptor (Homo sapiens) (UniProt P06401); assay: qHTS assay to identify small molecule antagonists of the progesterone receptor (PR) signaling pathway (AID 1346795; active means well fitted inhibition curve with a large enough effect in the signal ratio in the repeat runs, not every such curve was filed as active; the % refers to the signal ratio; further: potency means the concentration at half of the fitted maximal effect)
# Method in brief: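 Beta-lactamase reporter, HEK293T PR-UAS-bla line; 2% charcoal-stripped FBS; 6 hr pre-incubation, 37C/5% CO2. Compound + R5020 1 nM final, 16 hr. LiveBLAzer B/G FRET substrate, 2 hr RT; fluorescence intensity read.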
# [17] = Caspase-3/7 induction in HepG2 cells by small molecules, qHTS assay (AID 1346978); further: nearly all actives have a fitted effect of over 15% in size
# Method in brief: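 Caspase-3/7 induction was measured by Caspase-Glo 3/7 luminescence (30 min, room temperature) after a 17 hr compound exposure of wild-type HepG2 cells seeded at 2,000 per well and pre-incubated 5 hr.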
# [18] = target: Nuclear receptor subfamily 1 group I member 2 (Homo sapiens) (UniProt O75469); assay: Human pregnane X receptor (PXR) small molecule agonists, qHTS assay (AID 1346982); further: nearly all actives have a fitted effect of over 35% in size; further: potency means the concentration at half of the fitted maximal effect
# Method in brief: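 Reporter HepG2 cells expressing PXR-Luc are cultured in charcoal-stripped FBS (5%), treated with compounds for 24 hr at 37 C, and assayed by ONE-Glo luminescence after 30 min at room temperature.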
# [19] = target: Nuclear receptor subfamily 1 group I member 2 (Homo sapiens) (UniProt O75469); assay: CYP3A4 induction through human pregnane X receptor (PXR) by small molecules, qHTS assay (AID 1346984); further: nearly all actives have a fitted effect of over 40% in size
# Method in brief: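 Induction measured in HepG2-based DPX-2 cells co-expressing human PXR and a CYP3A4 promoter-driven luciferase. After a 24-hour compound exposure, cells received CYP3A4 luciferin substrate at 3uM final for 3 hours, and light output was then recorded.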
# [20] = target: Nuclear receptor subfamily 1 group I member 2 (Rattus norvegicus) (UniProt Q9R1A7); assay: Rat pregnane X receptor (rPXR) activation by small molecules, qHTS assay (AID 1346983); conditions: rPXR luciferase reporter cells, One-Glo luminescence, 24 h; max activation: active compounds read high; further: nearly all actives have a fitted effect of over 20% in size
# Nuclear receptor subfamily 1 group I member 2 (Rattus norvegicus), sequence (Q9R1A7 whole entry, looked up): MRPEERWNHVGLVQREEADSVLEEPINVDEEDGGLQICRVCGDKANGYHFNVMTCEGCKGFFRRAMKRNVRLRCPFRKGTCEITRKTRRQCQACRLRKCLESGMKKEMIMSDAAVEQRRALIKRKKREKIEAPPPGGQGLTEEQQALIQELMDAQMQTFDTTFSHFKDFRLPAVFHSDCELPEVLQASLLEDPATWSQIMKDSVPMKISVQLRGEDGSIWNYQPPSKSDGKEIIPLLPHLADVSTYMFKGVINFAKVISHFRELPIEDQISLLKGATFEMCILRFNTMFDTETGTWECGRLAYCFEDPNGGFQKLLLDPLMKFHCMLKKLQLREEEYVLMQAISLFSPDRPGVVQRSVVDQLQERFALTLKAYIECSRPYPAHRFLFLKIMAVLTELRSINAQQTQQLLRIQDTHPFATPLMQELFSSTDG
# Method in brief: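 Luminescent readout (One-Glo luciferase, 30 min room temperature) followed 24 hr compound treatment at 37 C of rPXR cells plated 2,000 per well and preincubated 5hr; qHTS format with compounds delivered in DMSO.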
Structure (SMILES),Potency [1],Potency [2],Potency [3],Potency [4],outcome [5],outcome [6],outcome [7],outcome [8],Potency [9],Potency [10],Potency [11],outcome [12],Potency [13],Potency [14],Potency [15],Potency [16],Potency [17],Potency [18],Potency [19],max activation [20] [%]
CN1CCN(CCCN2c3ccccc3Sc3ccc(S(=O)(=O)N(C)C)cc32)CC1,inactive,inactive,13.3 µM (active),6.68 µM (active),inactive,inactive,inactive,inactive,inactive,26.6 µM (active),26.6 µM (active),inactive,29.8 µM (active),inactive,15.5 µM (active),,,,,
CC1CC(O)CC(C)(C)C1 (stereo not given),inactive,inactive,,,inactive,inactive,,inactive,inactive,inactive,inactive,inactive,inactive,inactive,inactive,inactive,inactive,inactive,inactive,
CCCCCCCCCCOS(=O)(=O)O,inactive,inactive,,,inactive,inactive,inactive,inactive,inactive,inactive,inactive,inactive,inactive,,,inactive,inactive,,,
CC(=O)OCC(=O)[C@@]12OC(C)(C)O[C@@H]1C[C@H]1[C@@H]3C[C@H](F)C4=CC(=O)C=C[C@]4(C)[C@@]3(F)[C@@H](O)C[C@@]12C,inactive,0.0033 µM (active),inactive,,inactive,inactive,inactive,,,inactive,,inactive,inactive,,,inactive,inactive,,,
CCOC(=O)/C=C/C(=O)O,inactive,inactive,,inactive,inactive,inactive,,inactive,inactive,inactive,inactive,inactive,inactive,,,inactive,inactive,inactive,,
CCc1nn(CCCN2CCN(c3cccc(Cl)c3)CC2)c(=O)n1CCOc1ccccc1,29.8 µM (active),inactive,,,inactive,inactive,inactive,,inactive,23.7 µM (active),29.8 µM (active),inactive,,,4.9 µM (active),26.6 µM (active),inactive,,inactive,
Cc1ccc(S)cc1,inactive,inactive,inactive,,inactive,inactive,inactive,inactive,inactive,inactive,inactive,inactive,,,inactive,inactive,inactive,inactive,,
Oc1ccc(Nc2ccccc2)cc1,inactive,inactive,inactive,,inactive,inactive,inactive,inactive,inactive,inactive,,inactive,inactive,,63.3 µM (active),27.3 µM (active),inactive,54.5 µM (active),,
CCCCC(=O)O[C@]1(C(=O)CO)[C@@H](C)C[C@H]2[C@@H]3CCC4=CC(=O)C=C[C@]4(C)[C@@]3(F)[C@@H](O)C[C@@]21C,inactive,0.0019 µM (active),,inactive,inactive,inactive,,,,inactive,,inactive,,,35.6 µM (active),inactive,inactive,34.4 µM (active),,
CCCCCCCC/C=C\CCCCCCCC(=O)OC,inactive,inactive,,inactive,inactive,,inactive,,,inactive,inactive,inactive,inactive,,inactive,inactive,inactive,inactive,,
CC(C)(C)C(=O)O,inactive,inactive,,inactive,inactive,,inactive,,inactive,inactive,inactive,inactive,inactive,,inactive,inactive,inactive,inactive,,
COc1ccc(CCC(=O)c2c(O)cc(O[C@@H]3O[C@H](CO)[C@@H](O)[C@H](O)[C@H]3O[C@@H]3O[C@@H](C)[C@H](O)[C@@H](O)[C@H]3O)cc2O)cc1O,inactive,inactive,inactive,inactive,inactive,inactive,inactive,inactive,inactive,inactive,inactive,inactive,inactive,,inactive,,inactive,inactive,,
CC#N,inactive,inactive,inactive,inactive,inactive,inactive,inactive,inactive,inactive,inactive,inactive,inactive,inactive,,inactive,,inactive,inactive,,
NC(=O)Nc1ccc(Cl)c(Cl)c1,inactive,inactive,inactive,inactive,inactive,inactive,inactive,inactive,inactive,inactive,inactive,inactive,inactive,,,,inactive,48.4 µM (active),,
COC(=O)[C@@H]1CC2=CC(=O)CC[C@]2(C)[C@@]23O[C@@H]2C[C@@]2(C)[C@@H](CC[C@@]24CCC(=O)O4)[C@H]13,inactive,inactive,inactive,inactive,inactive,inactive,inactive,inactive,inactive,inactive,inactive,inactive,inactive,inactive,,,inactive,inactive,inactive,-1.51
